The source made the active and inactive calls. Calls follow the shape of the dose curve; as a rule, active = well fitted curve in the direction sought with a large enough effect in the repeat runs; inconclusive = weak or mixed curves; inactive = flat fitted curve, though single readings scatter.
% is scaled to controls: 0 for no effect and ±100 for the full control effect.

This assay can be described thus: qHTS assay to test for compound auto fluorescence at 590 nm (red) in HEK293 cell free culture (AID 720683). As to conditions: cell-free medium autofluorescence, Ex540/Em590 red; series mostly up to 91.3 µM. An outline of the steps:
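Tox21 10K library compounds were pinned into cell-free DMEM with 10% FBS and fluorescence was read at excitation 540 nm. Activity is expressed as Rose Bengal sodium equivalency.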
On the technique in general: Quantitative high-throughput screening tests each substance at several concentrations.
As to `Cc1c([N+](=O)[O-])c(C)c([N+](=O)[O-])c(C(C)(C)C)c1[N+](=O)[O-]`, the outcome was inactive.

Take `N#CC(C#N)=NNc1cccc(Cl)c1`: the result was inactive.

Turning to `Brc1ccc(Oc2ccc(Br)cc2Br)c(Br)c1`, the result was inactive.

Turning to `CCOP(=O)(Sc1ccccc1)Sc1ccccc1`, the call was inactive.

As to `c1ccc2c(c1)cc1ccc3cccc4ccc2c1c34`, the outcome was inactive.

As for `Oc1cc(Cl)cc(Cl)c1`, the outcome was inactive.

Regarding `CC(=O)[O-].CC(=O)[O-].CC(=O)[O-].[Cr+3]`, the molecule was called inactive.

For `Cc1cc2c3c(c1)C(c1ccccc1)=N[C@@H](NC(=O)c1ccncc1)C(=O)N3CC2`, the result was inactive.

With `COc1ccc2[nH]cc(CCN(C(C)C)C(C)C)c2c1`, the molecule was classed as inactive.

Take `O=C1C2(Cl)C3(Cl)C4(Cl)C(Cl)(Cl)C5(Cl)C3(Cl)C1(Cl)C5(Cl)C24Cl` (configuration not stated): the molecule was called inactive.

For `CC(C)N(C(=O)CCl)c1ccccc1`, the call was inactive.

For `CCNc1nc(NC(C)C(C)C)nc(SC)n1` (configuration not stated), the result was inactive.

In the case of `CCCN`, the molecule was called inactive.

For the molecule `CC(=O)[O-].CC(=O)[O-].CC(=O)[O-].[Sb+3]`, the fluorescence, % of fluorescent control is -0.102% [at 3.72 µM] (inactive).

As to `Nc1cc(Cl)ccc1Cl`, the result was inactive.

`CN1CCc2cc3c(cc2C1O)OCO3` (configuration not stated): the outcome was inactive.

Consider `NC1CCC(CC2CCC(N)CC2)CC1` (configuration not stated), for which the molecule was classed as inactive.

As for `COP(=O)(OC)O/C(=C\Cl)c1cc(Cl)c(Cl)cc1Cl`, the molecule was called inactive.

`CCCC[N+]1(C)CCCC1` (tested in a mixture with another compound): the molecule was called inactive.

Consider `c1ccc2nc(N3CCNCC3)ccc2c1`, for which the molecule was classed as inactive.

`CCCCN(CCCC)C(=S)[S-].CCCCN(CCCC)C(=S)[S-].[Ni+2]`: the call was inactive.

Turning to `O=C(Nc1ccc(F)cc1F)c1cccnc1Oc1cccc(C(F)(F)F)c1`, the molecule was classed as inactive.

For `CC(C)=CC1C(C(=O)OC(C#N)c2cccc(Oc3ccccc3)c2)C1(C)C` (configuration not stated), the molecule was called inactive.

Consider `CC1(C)C(C=C(Cl)Cl)C1C(=O)OC(C#N)c1ccc(F)c(Oc2ccccc2)c1` (configuration not stated), for which the result was inactive.

As to `C#CC1(O)CCCCC1`, the molecule was classed as inactive.

As for `C=Cc1cccc(CCl)c1`, the call was inactive.

As for `CCC(C)c1cccc(C(C)CC)c1O` (configuration not stated), the call was inactive.

For `C[C@H]1[C@H](c2ccc(Cl)cc2)SC(=O)N1C(=O)NC1CCCCC1`, the outcome was inactive.

As for `N#Cc1ccc(N(CC(N)=O)CC(F)(F)F)cc1C(F)(F)F`, the outcome was inactive.

Regarding `O=C(Cl)c1ccccc1F`, the molecule was classed as inactive.

On to `CCOC(=O)Cc1ccccc1`, for which the molecule was classed as inactive.

As for `Brc1cccc(-c2ccccc2)c1`, the outcome was inactive.

On to `CC(C)Br`, for which the molecule was classed as inactive.

For the molecule `c1csc(-c2ccc(-c3cccs3)s2)c1`, the call was inactive.

Consider `CC(=O)C(Cl)C(=O)N(C)C` (configuration not stated), for which the molecule was classed as inactive.

`ClC(Cl)C(Cl)(Cl)Cl`: the molecule was called inactive.

Take `CC(C)C(Br)C(=O)NC(N)=O` (configuration not stated): the call was inactive.

The record behind these values is PubChem BioAssay (Tox21).
